Compounds with a hit are over-represented: about 17% of the library has one in this group of screens.
TDP1 cell CPT – DT40-hTDP1 cell growth loss with CPT; chicken DT40 Tdp1-/-;hTDP1 cells + 20 nM CPT, ATP luminescence, 48 h; Potency, µM (doses to about 46.2 µM), without a hit: at the top dose activity change, negative = growth inhibition, actives largely listed as inhibitors; 12% of 420,000 active; AID 686979; further: on the % scale 0 is the no-effect control and ±100 the full control effect; nearly all actives have a fitted effect of over 55% in size
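Cell growth measured by CellTiter-Glo luminescence after a minimum 48 h, 37 C compound exposure with 20 nM CPT in Tdp1-knockout DT40 cells stably expressing hTDP1, seeded 400/well; qHTS titration format.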
DT40 TDP1 no CPT – qHTS for Inhibitors of human tyrosyl-DNA phosphodiesterase 1 (TDP1): qHTS in cells in absence of CPT; DT40 Tdp1-/- hTDP1 cells, no CPT, ATP luminescence, 48 h; 15% of 420,000 active; Potency, µM (doses to about 46.2 µM), inactives show at the highest dose activity change, negative = growth inhibition, actives largely listed as inhibitors; AID 686978, 2013; further: on the % scale 0 is the no-effect control and ±100 the full control effect; nearly all actives have a fitted effect of over 55% in size
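Camptothecin absent (DMSO only). Human TDP1-complemented DT40 knockout cells, 400 cells/well, 37 °C for minimum 48 hr; ATP measured via CellTiter-Glo, 30 min dark incubation, luminescence.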
TGFb SMAD3 inh – TGF-b pathway inhibition | HepG2 CAGA-GFP TGF-b/SMAD3 reporter, GFP fluorescence, 18 h; TGF-beta stimulated, 500 pg/mL final | 1.2% of 410,000 active | Potency, µM (doses to about 46.1 µM), for inactives: at the top dose activity, negative = inhibition, usual class: inhibitors; further: on the % scale 0 is the no-effect control and ±100 the full control effect; nearly all actives have a fitted effect of over 65% in size
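Cell-based qHTS in HEPG2 carrying a CAGA-GFP Smad reporter; compounds added before 500 pg/mL final TGF-beta, 18 h incubation at 37 degrees C, GFP fluorescence quantified per cell by imaging cytometry.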
HepG2 tox – kills HepG2 cells in TGF-b inhibitor counter-screen; 0.76% of 410,000 active; Potency, µM (highest dose often 46.1 µM), inactives show top-dose activity change, negative = cytotoxicity, usual class: cytotoxic; HepG2 CAGA-GFP viability, ATP luminescence, 18 h
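CellTiter-Glo luminescence gave cytotoxicity after 18 hours at 37 degrees C. The cells were HepG2 CAGA-GFP in 1% FBS DMEM, stimulated with 500 pg/mL TGF-beta after compound addition. %Activity was normalised to no-cell wells (complete cell-killing) and DMSO (no toxicity), and curves were fitted and classified.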
HT1080 IDH1KD tx – kills HT-1080 cells with IDH1 knockdown; HT-1080 IDH1 knockdown viability, ATP luminescence, 48 h; Potency, µM (highest dose often 46.1 µM), inactives show top-dose activity, negative = toxicity, hits mostly cytotoxic; 2% of 360,000 active;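 further: 0% = DMSO wells and -100% = cell-free medium wells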
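Using the IDH1-knockdown HT-1080 line run in the same batch and compound series as the NT line, viability after 48 h at 37 °C was determined by CellTiter-Glo luminescence and expressed as % activity.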
HT1080-NT tox – kills 2HG-producing HT-1080-NT fibrosarcoma cells; 1.6% of 360,000 active; Potency, µM (top dose mostly 46.1 µM), for inactives: at the top dose activity, negative = less viability, most hits filed as cytotoxic; HT-1080-NT fibrosarcoma viability, CellTiter-Glo ATP luminescence, 48 h; AID 686970;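 further: NT is the 2HG producing partner of a matched IDH1 knockdown line; 0% = DMSO-treated cells and -100% = media-only wells without cells; nearly all actives have a fitted effect of over 55% in size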
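Compounds were tested in concentration-response format on HT-1080-NT cells for 48 hours at 37 degrees C. Cell viability came from CellTiter-Glo luminescence; curves were classified by r2, response magnitude and activity.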
An asterisk follows results filed as active; ? = inconclusive; · = no result shown; [ ] = remark or other dose. The call rests on the fitted dose curve; in most records, active means well fitted curve in the direction sought with a large enough effect; inconclusive means small, poorly fitted or top-dose-only effect, or another doubt; inactive means no such curve, though single readings can be large; an effect the other way counts as inactive or inconclusive. Potency means the concentration at half of the fitted maximal effect.

SMILES | TDP1 cell CPT | DT40 TDP1 no CPT | TGFb SMAD3 inh | HepG2 tox | HT1080 IDH1KD tx | HT1080-NT tox
COc1cccc(Cn2cnc3c(NS(=O)(=O)c4cccc(Cl)c4Cl)c(C)c(C)cc32)c1 | 21µM* | 23µM* | -17% | -14% | -27% | -1%
Nc1c(C(=O)O)sc2nc(-c3ccccc3)c3c(c12)CCCC3 | -8% | ? | 6% | 1% | 0% | -4%
COc1ccc(C(=O)NCC(=O)NCC2(N(C)C)CCCCC2)cc1OC | 7% | -4% | 0% | -20% | 5% | 12%
O=C1NC(=O)C(Cc2ccc(O)cc2)N1 (stereo not drawn) | 7% | 15% | 1% | 8% | 11% | 7%
CC1=NN(C(=O)Cn2nc([N+](=O)[O-])c(Br)c2C)C(O)(C(F)(F)F)C1 (stereo not drawn) | 23µM* | 21µM* | -26% | -47% | 18% | 11%
Cc1ccc(S(=O)(=O)Nc2cc(Cl)c3oc4c(c3c2)CCCC4)cc1 | ? | 13µM* | ? | -106% | · | ·
Cc1c(C(=O)N2CCc3ccccc3C2)oc2ccc(S(=O)(=O)N3CCCCCC3)cc12 | 23µM* | 18µM* | -30% | 0% | -5% | 6%
CC(=O)/C(N=Nc1cc2c(cc1[N+](=O)[O-])OCCO2)=C(\C)O | ? | 26µM* | ? | -29% | -15% | -12%
CCCOc1ccc(C(=O)N(Cc2ccc(Cl)cc2)Cc2ccco2)cc1 | ? | ? | · | -36% | · | ·
O=[N+]([O-])c1cc2cccnc2c2ncccc12 | ? | ? | ? | -23% | ? | ?
CCN1C(=O)S/C(=C/c2ccsc2)C1=O | -10% | -20% | -1% | -13% | -1% | 4%
COc1cccc(NC(=O)N(C)C[C@H]2OCc3cn(nn3)CCCC(=O)N([C@@H](C)CO)C[C@@H]2C)c1 | 0% | -5% | 1% | -5% | 3% | -3%
O=C(Nc1ccc2[nH]ncc2c1)c1ccccc1Cl | -14% | -16% | -1% | -10% | -11% | -10%
COc1ccc2oc(-c3ccc(C)c(NC(=O)c4ccc(-c5ccccc5[N+](=O)[O-])o4)c3)nc2c1 | 18µM* | 9.2µM* | 18% | -6% | · | ·
COc1ccc(CCCNC(=O)C2Cc3c(-c4cccc(C(C)=O)c4)ccnc3O2)cc1 (stereo not drawn) | 3.7µM* | 4.6µM* | ? | -1% | ? | ?
CN(CC(=O)N1CC=C(c2ccccc2)CC1)S(=O)(=O)c1cnc[nH]1 | -6% | -20% | 0% | 14% | 7% | 14%
O=C(c1ccc(-n2cccc2)cc1)N1CCN(Cc2ccccc2)CC1 | ? | ? | 0% | -24% | -6% | -3%
COc1cc2cc(-c3ccc(O)cc3O)nc(C)c2cc1OC | 10µM* | 6.5µM* | -11% | -33% | ? | -12%
CC1(C)CC(=O)c2cc(C(=O)Nc3ccccc3Cl)c(=O)n(-c3ccc(Cl)cc3)c2C1 | -17% | ? | -5% | -7% | · | ·
O=C(Nc1ccc2c(c1)CCO2)Nc1nnc([C@H]2C[C@H](O)[C@@H](CO)O2)s1 | -20% | 5% | -19% | -2% | ? | 28%
O=C(CCCOc1ccc(Br)cc1)Nc1ccc(S(=O)(=O)N2CCOCC2)cc1 | ? | 16µM* | 7% | 3% | ? | ?
O=C(/C=C/Nc1ccccc1)c1ccccc1 | -25% | -6% | -7% | -28% | -14% | -12%
O=C(Nc1ccc2oc(-c3ccccc3F)nc2c1)c1ccccc1Cl | ? | 13µM* | ? | -52% | · | ·
CCOc1ccccc1CNC(=O)C(CC)n1nc(C)c2c(C)n(-c3ccccc3)nc2c1=O (stereo not drawn) | 18µM* | ? | ? | -10% | · | ·
CC(C)CCNC(=O)c1cn(C)c2ccc(S(=O)(=O)N3CCOCC3)cc2c1=O | -20% | -19% | -6% | 9% | · | ·
SMILES | TDP1 cell CPT | DT40 TDP1 no CPT | TGFb SMAD3 inh | HepG2 tox | HT1080 IDH1KD tx | HT1080-NT tox
CCc1ccc(NS(=O)(=O)c2ccc3[nH]cc(C(=O)N4CCc5ccccc54)c(=O)c3c2)cc1 | 0% | 3% | -24% | -8% | ? | ?
CC(C)Oc1cccc(C(=O)C2CCCN(Cc3cnc(N4CCOCC4)s3)C2)c1 (stereo not drawn) | -25% | ? | -26% | -15% | -19% | -7%
COCCCNC(=O)c1cc(C(=O)c2c(-c3c(Cl)cccc3Cl)noc2C)c[nH]1 | 23µM* | 23µM* | 4% | 1% | ? | ?
O=S(=O)(O)c1ccc(O)cc1 | 9% | 3% | · | · | · | ·
COc1ccccc1CNc1ncnc2sc(C(=O)N(C)C(C)C)c(C)c12 | -4%[9.04 µM] | ? | · | · | · | ·
CCn1c(N2CCN(CC(=O)Nc3cccc(C)c3C)CC2)nc2ccccc21 | -23% | 21µM* | 2% | -25% | -1% | 1%
Cc1ccc(N/N=C(\C#N)C(=O)c2ccsc2)cc1 | ? | ? | ? | -22% | ? | ?
C=CCN(CC=C)C(=S)NC(=O)c1ccc(OC)c(Br)c1 | 12µM* | 5.8µM* | -27% | -14% | 3.2µM* | ?
CC1=CC(=C2C(=O)c3ccccc3C2=O)C=C(C)O1 | 10µM* | ? | -1% | -19% | 0% | 4%
CCOc1ccc(-c2cccc(NS(=O)(=O)c3ccc(C)s3)c2)nn1 | 23µM* | ? | -15% | -21% | · | ·
O=C(Nc1nc(=O)c2ccccc2s1)c1ccc(F)cc1 | -28% | -5% | ? | -32% | 1.4µM* | 16µM*
CC(C)N(C(=O)CN1C(=O)C(=O)c2ccccc21)c1ccccc1 | -23% | -22% | 6% | -1% | 5% | ?
CCOC(=O)C(Cc1ccc(Cl)cc1Cl)c1ccno1 (stereo not drawn) | 2% | 0% | 3% | 5% | -1% | -1%
CC1CCc2c(sc3ncn(CC(=O)N=Nc4c(O)[nH]c5ccccc45)c(=O)c23)C1 (stereo not drawn) | ? | -28% | -26% | -27% | 0% | -10%
COc1cc(CNc2ccc(N3CCCCC3)cc2)ccc1OCC(=O)NC(C)(C)C | ? | 23µM* | ? | -32% | -6% | -6%
CN(C(=O)C1CCN(S(=O)(=O)c2cccs2)CC1)c1ccccc1 | ? | 16µM* | 1% | -6% | 5% | -3%
